Measured values: the supplement of paper PMC13380429

Columns and labels:
[1] = tested on: Vero E6 infected with SARS-CoV-2; experiment: morphology score (similarity to uninfected cells); higher = more like uninfected cells; conditions: 24 h
[2] = tested on: Vero E6 infected with SARS-CoV-2; experiment: SARS-CoV-2 infection rate relative to infected DMSO; higher = more infection, active = 60 or less; conditions: 24 h

Row | Compound | morphology score [1] | SARS-CoV-2 infection rate [2]
1 | c1ccc(N2CCN(Cc3nc4ccccc4[nH]3)CC2)nc1 (10 µM) | 0.136 | 104% (inactive)
2 | Cc1cccc(-c2[nH]c(C(C)(C)C)nc2-c2ccc3nccnc3c2)n1 (10 µM) | -0.0319 | 100% (inactive)
3 | COC(=O)N/N=C/c1c[n+]([O-])c2ccccc2[n+]1[O-] [carbadox] (10 µM) | 0.227 | 85% (inactive)
4 | COc1ccc2nc3[nH]nc(C)c3c(NCCOCCO)c2c1 (10 µM) | -0.00598 | 111% (inactive)
5 | CO[C@H]1/C=C/O[C@@]2(C)Oc3c(C)c(O)c4c(O)c(c(/C=N/N5CCN(C6CCCC6)CC5)c(O)c4c3C2=O)NC(=O)/C(C)=C\C=C\[C@H](C)[C@H](O)[C@@H](C)[C@@H](O)[C@@H](C)[C@H](OC(C)=O)[C@@H]1C [rifapentine] (10 µM) | 0.192 | 107% (inactive)
6 | C/C(=N\NC(=O)C(NC(=O)c1ccccc1)c1n[nH]c(=O)c2ccccc12)c1cccc(Br)c1 (stereo not given) (10 µM) | 0.029 | 98.5% (inactive)
7 | Cc1ccc(NC(=O)CCCCCC(=O)Nc2ccccc2N)cc1 (0.833333 µM) | -0.0538 | 103% (inactive)
8 | O=C1C=C2C=C[C@@H]3C[C@@]2(O1)[C@H]1CCCCN31 [securinine] (10 µM) | 0.327 | 85.5% (inactive)
9 | c1ccc2c(c1)OC[C@H](CNCCCOc1ccc3c(c1)OCO3)O2 [osemozotan] (10 µM) | 0.0986 | 106% (inactive)
10 | CCCCCCCCCCCCCCCC(=O)OC(CC(=O)[O-])C[N+](C)(C)C (stereo not given) [palmitoylcarnitine] (0.833333 µM) | -0.0181 | 106% (inactive)
